The list is not random: actives were taken first. Their share in the collection is about 7.4%.
SMN2 splice up: SMN2 splice variant enhancement; hit rate 2.8% among 210,000; HEK293 SMN2-luciferase splicing reporter, luminescence, 30-36 h; AID 1458; Potency, µM (highest dose often 46.1 µM), for the others: top-dose activity change, positive = activation, most hits filed as activators; note: % of control where 0% means no effect; nearly all actives have a fitted effect of over 55% in size
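HEK293 cells carry an SMN2 […]–luciferase reporter in which exon 7 inclusion puts luciferase in frame. Cells were plated 10-12 h before compound addition, then incubated 30-36 h at 37C. ONE-Glo luminescence was read; sodium butyrate at 4.5 mM final served as control.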
FLuc counter: inhibits or activates purified firefly luciferase, miR-21 counter-screen; P08659; purified FLuc, Km substrates, luminescence inhibition; Potency, µM (top dose mostly 57.5 µM), for inactives: at the highest dose activity change, negative = inhibition, most hits filed as inhibitors; hit rate 6.9% among 360,000;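 note: plate controls were vehicle for no effect and reference inhibitor for full effect; nearly all actives have a fitted effect of over 55% in size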
Target sequence (P08659 whole entry, looked up): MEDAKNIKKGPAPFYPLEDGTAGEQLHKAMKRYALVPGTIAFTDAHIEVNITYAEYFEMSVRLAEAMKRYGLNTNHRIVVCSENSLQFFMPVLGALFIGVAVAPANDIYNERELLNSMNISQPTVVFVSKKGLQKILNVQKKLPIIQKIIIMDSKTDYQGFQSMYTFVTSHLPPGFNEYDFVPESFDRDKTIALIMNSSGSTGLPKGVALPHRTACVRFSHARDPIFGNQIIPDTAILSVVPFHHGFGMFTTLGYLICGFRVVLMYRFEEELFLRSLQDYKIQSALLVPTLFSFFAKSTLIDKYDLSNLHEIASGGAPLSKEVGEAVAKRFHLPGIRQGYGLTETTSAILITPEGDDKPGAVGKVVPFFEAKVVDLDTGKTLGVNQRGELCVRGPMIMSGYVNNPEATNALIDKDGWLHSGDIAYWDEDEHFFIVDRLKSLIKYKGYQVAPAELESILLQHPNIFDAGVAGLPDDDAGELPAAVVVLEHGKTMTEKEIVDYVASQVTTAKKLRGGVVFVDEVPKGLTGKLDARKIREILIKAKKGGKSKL
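Purified P. pyralis luciferase, 10 nM final, with Km-level 10 uM D-luciferin and 10 uM ATP in 50 mM Tris acetate pH 7.5, 10 mM Mg acetate, 0.01% Tween-20, 0.05% BSA; 6-point qHTS titration about 60 µM downward; luminescence read.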
Rab9 prom act: activators of Rab9 promoter. Huh7 Rab9 promoter-luciferase reporter, luminescence, 24 h. Potency, µM (titrated, usually from 9.22 µM), for the others: at the highest dose activation, negative = inhibition, actives largely listed as activators. hit rate 2.8% among 320,000; note: % of control where 0% means no effect; nearly all actives have a fitted effect of over 60% in size
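Quantitative HTS format; Huh7 Rab9-luciferase reporter cells (1500/well) receive compound 2 h post-plating, incubate 24 h at 37 °C, then get luciferase reagent for 10 min before luminescence reading.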
NPC1 promoter act: activates the NPC1 promoter; Huh7 NPC1 promoter luciferase reporter, 24 h; hit rate 2.4% among 320,000; Potency, µM (top dose mostly 9.22 µM), for the others: at the highest dose activation, usual class: activators; AID 485313; note: % of control where 0% means no effect; nearly all actives have a fitted effect of over 60% in size
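Luminescence from an NPC1 promoter-driven luciferase reporter in stably transfected Huh7 cells was measured after 24 h compound treatment at 37 °C, followed by 10 min ambient incubation with luciferase detection reagent.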
ELG1 genotoxic: induces genotoxicity in HEK293T cells with luciferase-tagged ELG1 | HEK293T ELG1-luciferase reporter, luminescence, 16 h | Potency, µM (titrated, usually from 46 µM), for the others: at the top dose activity change, positive = activation, most hits filed as activators | hit rate 1.3% among 330,000 | AID 504466; note: % of control where 0% means no effect; nearly all actives have a fitted effect of over 60% in size
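Genotoxicity was scored as increased ELG1-luciferase reporter signal, measured by ONE-Glo luminescence (30 min, room temperature). Compound or vehicle exposure of the HEK293T reporter cells lasted 16 hr at 37°C.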
* marks the source's active call; other numbers are inactive results; ? = inconclusive; . = no result given. Calls come from the whole dose curve; as a rule, active = well fitted curve in the direction sought with a large enough effect; inconclusive = small, poorly fitted or top-dose-only effect, or another doubt; inactive = no such curve, though single readings can be large; an effect the other way counts as inactive or inconclusive. Potency is the fitted concentration of half-maximal effect.

SMILES	SMN2 splice up	FLuc counter	Rab9 prom act	NPC1 promoter act	ELG1 genotoxic
CC(=O)Nc1ccc(NC(=O)CCN2C(=O)c3ccccc3C2=O)cc1	.	-4%	-9%	5%	-7%
CS(=O)(=O)N1CCC2(CC1)CN(Cc1ccc(C#N)cc1)C2	-6%	.	.	.	.
Cc1ccc(S(=O)(=O)N/N=C/c2c(F)cccc2Cl)cc1	-5%	1%	3%	0%	-2%
Cc1cc(NC(=O)CCSc2ccccc2)ccc1Br	?	24µM*	20%	14%	?
O=C(O)Cn1ncc2ccccc2c1=O	.	-2%	-4%	-1%	2%
CCCCCn1cnc2c(sc3nc4c(cc32)CSC(C)(C)C4)c1=O	19%	3.8µM*	3.2µM*	3.5µM*	?
Cc1ccc(C)c(N2CCN(CCCNC(=O)c3ccc4nc(CCc5ccccc5)oc4c3)CC2)c1	.	-3%	.	.	.
Cc1cc(NCCCn2ccnc2)n2nc(C)c(-c3ccccc3)c2n1	9%	9.5µM*	?	29%	16%
CC(=O)Nc1ccc(N=Cc2c(O)c(C(=O)Nc3ccccc3)cc3ccccc23)cc1	-8%	0.67µM*	22%	12%	-3%
Cc1cc(C(=O)Nc2sc3c(c2C#N)CCC3)no1	?	5.4µM*	29%	-3%	6.5µM*
COc1ccc(OCCN2C(=O)c3ccccc3C2=O)c([N+](=O)[O-])c1	.	27µM*	?	28%	?
COc1ccccc1CCNC(=O)C(=O)NCC(c1cccs1)S(=O)(=O)c1ccc(C)cc1 (stereo not given)	.	-5%	.	.	.
Cc1oc2ccc(O)c(CN3CCN(C)CC3)c2c1C(=O)Nc1cccc(Cl)c1C	3%	2%	.	.	.
O=C(NCCSC1CCCCC1)c1ccccc1	?	?	?	29%	?
CCOc1ccc(NC(=O)C2CCN(S(=O)(=O)c3ccc4c(c3)oc(=O)n4C)CC2)cc1	5%	2%	.	.	.
Nc1nc(SCC(=O)NCCCO)nc2sc3c(c12)CCC3	-7%	-18%	-6%	-3%	-4%
O=C(Nc1ccc(-c2nc3ccccc3o2)cc1)c1cccnc1	8.9µM*	2.7µM*	1.6µM*	2.2µM*	?
CN=c1scc(C)n1/N=C/c1cc(Br)c(O)c(Br)c1	-15%	11µM*	-2%	-4%	0%
COC(=O)c1c(NC(=O)c2nc(SCc3ccccc3C)ncc2Cl)sc2c1CCCC2	20%	4%	.	.	.
Cc1ccc(F)cc1NC(=O)CCc1c(C)nn(-c2ccc(N3CCOCC3)nn2)c1C	.	-15%	.	.	.
COc1ccc(-c2noc(-c3ccco3)n2)cc1OC	13µM*	7.6µM*	.	.	.
Brc1ccc(/C=N/Nc2ccc3ccccc3n2)cc1	?	3µM*	2.5µM*	3.5µM*	?
Cc1cccc(N2CCN(C(=O)CCc3nnc4n(CC(C)C)c(=O)c5ccccc5n34)CC2)c1C	-6%	-13%	.	.	.
CC1CC(C)CN(C(=O)c2cc3c(s2)CCC3)C1 (stereo not given)	-14%	-18%	0%	1%	15%
Cc1ccc(C#N)c(SCC(=O)Nc2nccs2)n1	1.8µM*	-11%	0.45µM*	0.79µM*	1.8µM*
SMILES	SMN2 splice up	FLuc counter	Rab9 prom act	NPC1 promoter act	ELG1 genotoxic
O=[N+]([O-])c1cccc(-c2csc(Nc3ccccc3)n2)c1	.	13µM*	?	4%	3%
O=C(NNS(=O)(=O)c1ccccc1F)c1cc(-c2ccccc2)n[nH]1	.	-14%	-1%	6%	-12%
CO[C@@H](CCOCc1ccccc1)C[C@H]1O[C@H](C(=O)OC(C)C)C=C[C@@H]1C	15%	.	.	.	.
Cc1cccc(/C=C2\CCC(=C3SCCCS3)C2=O)c1	?	0.085µM*	0.089µM*	0.32µM*	?
COC(=O)CSc1nnc(-c2ccc(OC)cc2OC)o1	-1%	21µM*	-1%	3%	6%
COc1ccc(OCc2cc(C(=O)N(C)CCC3CCOCC3)no2)c(Cl)c1	.	17µM*	?	?	?
CSc1ccccc1NC(=O)Nc1ccc(F)c(Cl)c1	6%	12µM*	15%	16%	2%
CC(=O)c1ccc(OCc2cc(C(=O)N3CC[C@@H]4CCCC[C@H]4C3)no2)cc1	.	9.5µM*	2µM*	2.5µM*	?
CCOc1ccc2ccccc2c1/C=N/NC(=O)CNC(=O)c1ccccc1O	.	-3%	-1%	1%	-8%
CCCCN(C(=O)CNC(=O)c1cccs1)C(C(=O)NC1CCCC1)c1ccncc1 (stereo not given)	.	7.6µM*	-4%	0%	5%
COCCCNC(=O)c1ccc(Cn2c(SCc3cccc(C)c3)nc3cccnc32)cc1	.	11µM*	.	.	.
